# Values joined by “and” are separate entries in the source; they are usually repeats but may differ in a detail not shown here. Identical values can stand only once. Inconclusive results are not listed. Entries that show only a call come without a potency. The source holds several records for some structures; these can differ, active in one and inactive in another. Active and inactive are the calls of the source. Unless noted, calls follow the shape of the dose curve; as a rule, active = well fitted curve in the direction sought with a large enough effect in the repeat runs; inconclusive = weak or mixed curves; inactive = no such curve, though single readings can be large; an effect the other way counts as inactive or inconclusive.
# Key:
# [1] = qHTS assay to identify small molecule agonists of the hypoxia (HIF-1) signaling pathway - cell viability counter screen (AID 1224844; calls by dose curve; also: nearly all actives have a fitted effect of over 50% in size)
# Outline: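 HRE-bla ME-180 cells in medium with 0.5% dialyzed FBS were preincubated 5 hrs at 37C, exposed to compounds for 17 hrs, then viability was read as CellTiter-Glo luminescence after 30 min at room temperature, in the reporter wells.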
# [2] = qHTS assay to identify small molecule agonists of H2AX (AID 1224845; active = well fitted activation curve with a large enough effect in the signal ratio in the repeat runs, not every such curve was filed as active; the % refers to the signal ratio)
# Outline: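 Phospho-H2AX Ser139 measured by HTRF (ex 320 nm; em 665 and 620 nm) after 24 hr antibody incubation. Compounds, 15 concentrations, 0.76% DMSO, were applied to CHO-K1 cells for 3hr at 37C before lysis.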
# [3] = qHTS assay to identify small molecule agonists of H2AX - cell viability counter screen (AID 1224847; calls by dose curve; also: top concentration of the series differs between compounds; nearly all actives have a fitted effect of over 30% in size)
# Outline: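 Quantitative HTS viability measurement: CHO-K1 wild-type cells in serum (10% FBS) medium, short 3 hr drug exposure at 37C with 0.76% DMSO, CellTiter-Glo luminescent detection.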
# [4] = qHTS assay to identify small molecule antagonists of the estrogen related receptor (ERR) signaling pathway from Tox21 library (AID 1224848); also: nearly all actives have a fitted effect of over 50% in size
# Outline: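 Reading was by luminescence 30 min after ONE-Glo addition. Before that, ERR cells at 2,000 per well had rested 6 h at 37 C/5% CO2 and then received pin-tooled compounds in DMSO for 18 h at 37 C.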
# [5] = qHTS assay to identify small molecule agonists of the estrogen related receptor (ERR) signaling pathway from Tox21 library (AID 1224849; calls by dose curve; also: nearly all actives have a fitted effect of over 15% in size); conditions: ERR reporter cell line, ONE-Glo luciferase, 18 h
# Outline: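 ERR reporter cell line (NTP) seeded, rested 6 h at 37 C/5% CO2, then pinned with Tox21 compounds in DMSO. After 18 h at 37 C, ONE-Glo luciferase luminescence was read following 30 min at room temperature.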
# [6] = qHTS RealTime-Glo MT Cell Viability Assay in HepG2 cells - 24 hour (AID 1224867); also: nearly all actives have a fitted effect of over 50% in size
# Outline: (§1)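 Tox21 10K library screened in qHTS format on HepG2 cells carrying RealTime-Glo reagents. Compounds were added after a 5 h preincubation, and the luminescent signal from continuous culture was measured repeatedly during 40 h treatment.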
# [7] = qHTS RealTime-Glo MT Cell Viability Assay in HEK293 cells - 32 hour (AID 1224868); also: nearly all actives have a fitted effect of over 50% in size; also: potency is read from the fitted curve at half-maximal effect
# Outline: (§2)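 Luminescence generated by NanoLuc from substrate produced by living HEK293 cells served as the viability signal. Each value reflects the reading at its stated time point during continuous 40 h compound exposure at 37 C.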
# [8] = A CellTox Green Cytotoxicity Assay to monitor cytotoxicity in HEK293 cells - 0 hour (AID 1224869); also: nearly all actives have a fitted effect of over 50% in size
# Outline: (§3)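 HEK293 cells premixed with CellTox Green dye were seeded at 600 cells/well and left 5 h at 37 C/5% CO2 before pin transfer of 23 nL compound in DMSO. Fluorescence from dye bound to dead-cell DNA was read during 40 h treatment.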
# [9] = qHTS RealTime-Glo MT Cell Viability Assay in HepG2 cells - 40 hour (AID 1224870); also: nearly all actives have a fitted effect of over 50% in size
# Outline: (§4)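 Real-time viability: cells seeded at 600 per well together with NanoLuc and cell-permeant prosubstrate, compounds added after 5 h incubation. Luminescence tracked at 0, 8, 16, 24, 32 and 40 h of exposure.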
# [10] = A CellTox Green Cytotoxicity Assay to monitor cytotoxicity in HEK293 cells - 40 hour (AID 1224871); also: nearly all actives have a fitted effect of over 45% in size; also: potency is read from the fitted curve at half-maximal effect
# Outline: as §3
# [11] = qHTS RealTime-Glo MT Cell Viability Assay in HEK293 cells - 16 hour (AID 1224872)
# Outline: as §2
# [12] = qHTS RealTime-Glo MT Cell Viability Assay in HepG2 cells - 8 hour (AID 1224873); also: nearly all actives have a fitted effect of over 55% in size
# Outline: as §4
# [13] = A CellTox Green Cytotoxicity Assay to monitor cytotoxicity in HEK293 cells - 24 hour (AID 1224875); also: nearly all actives have a fitted effect of over 45% in size
# Outline: as §3
# [14] = A CellTox Green Cytotoxicity Assay to monitor cytotoxicity in HepG2 cells - 16 hour (AID 1224876); also: nearly all actives have a fitted effect of over 45% in size; also: potency is read from the fitted curve at half-maximal effect
# Outline: (§5)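 HepG2 cells were seeded together with the CellTox Green dye at 600 cells/well, left 5 h at 37 C/5% CO2, then given compounds in DMSO. Fluorescence from dye bound to dead-cell DNA was read repeatedly over 40 h of treatment at 37 C.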
# [15] = qHTS RealTime-Glo MT Cell Viability Assay in HepG2 cells - 32 hour (AID 1224877); also: nearly all actives have a fitted effect of over 55% in size
# Outline: as §1
# [16] = A CellTox Green Cytotoxicity Assay to monitor cytotoxicity in HepG2 cells - 24 hour (AID 1224878); also: nearly all actives have a fitted effect of over 45% in size; also: potency is read from the fitted curve at half-maximal effect
# Outline: as §5
# [17] = A CellTox Green Cytotoxicity Assay to monitor cytotoxicity in HepG2 cells - 40 hour (AID 1224879); also: nearly all actives have a fitted effect of over 40% in size; also: potency is read from the fitted curve at half-maximal effect
# Outline: as §5
# [18] = qHTS RealTime-Glo MT Cell Viability Assay in HEK293 cells - 0 hour (AID 1224880)
# Outline: (§6)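 HEK293 cells mixed with RealTime-Glo reagents (NanoLuc plus cell-permeant prosubstrate) at 600 cells/well, preincubated 5 h at 37 C/5% CO2, then given 23 nL compound in DMSO. Nonlytic luminescence from viable cells was read at 0, 8, 16, 24, 32 and 40 h.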
# [19] = qHTS RealTime-Glo MT Cell Viability Assay in HEK293 cells - 40 hour (AID 1224874); conditions: RealTime-Glo luminescence; max response: stronger effect = lower value; also: nearly all actives have a fitted effect of over 50% in size; also: potency is read from the fitted curve at half-maximal effect
# Outline: as §6
# [20] = qHTS assay to identify small molecule agonists of the hypoxia (HIF-1) signaling pathway (AID 1224846; active = well fitted activation curve with a large enough effect in the signal ratio in the repeat runs, not every such curve was filed as active; the % refers to the signal ratio)
# Outline: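 HRE-bla ME-180 cells (beta-lactamase reporter under hypoxia response element) were plated at 2,000 cells/well in medium with 0.5% dialyzed FBS, rested 5 hrs, then given compounds in DMSO for 17 hrs at 37C, 5% CO2. Reporter induction was read with CCF4-AM FRET substrate.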
structure (smiles),measurement,setting,value
NC(=O)c1cnccn1,Potency,[1],inactive
same,outcome,[2],inactive
same,outcome,[3],inactive
same,Potency,[4],inactive
same,"activity change, positive = activation",[5]; at 42.5 µM (top of the series),4.26% (inactive)
same,"activity change, positive = activation",[5]; at 92.4 µM (top of the series),-0.224% (inactive) and -0.902% (inactive)
same,Potency,[6],inactive
same,Potency,[7],inactive
same,outcome,[8],inactive
same,Potency,[9],inactive
same,Potency,[10],inactive
same,Potency,[11],inactive
same,outcome,[12],inactive
same,Potency,[13],inactive
same,Potency,[14],inactive
same,Potency,[15],inactive
same,Potency,[16],inactive
same,Potency,[17],inactive
same,Potency,[18],inactive
Nc1ccc(S(=O)(=O)Nc2nccs2)cc1,Potency,[1],inactive
same,outcome,[2],inactive
same,outcome,[3],inactive
same,Potency,[4],inactive
same,"activity change, positive = activation",[5]; at 42.5 µM (top of the series),5.51% (inactive)
same,"activity change, positive = activation",[5]; at 92.4 µM (top of the series),-7.05% (inactive) and 5.21% (inactive) and 6.11% (inactive)
same,Potency,[6],inactive
same,Potency,[7],inactive
same,outcome,[8],inactive
same,Potency,[9],inactive
same,Potency,[10],inactive and 43.6 µM (active)
same,Potency,[11],inactive
same,outcome,[12],inactive
same,Potency,[14],inactive and 38.9 µM (active)
same,Potency,[15],inactive
same,Potency,[16],inactive and 43.6 µM (active)
same,Potency,[17],inactive and 38.9 µM (active)
same,Potency,[18],inactive
Cn1c(=O)c2[nH]cnc2n(C)c1=O,Potency,[1],inactive
same,outcome,[2],inactive
same,outcome,[3],inactive
same,Potency,[6],inactive
same,Potency,[7],inactive
same,outcome,[8],inactive
same,Potency,[9],inactive
same,Potency,[10],inactive
same,Potency,[11],inactive
same,outcome,[12],inactive
same,max response,[19],0.637% (inactive) and -1.08% (inactive) and -2.33% (inactive)
same,Potency,[13],inactive
same,Potency,[14],inactive
same,Potency,[15],inactive
same,Potency,[17],inactive
same,Potency,[18],inactive
Cn1cc[nH]c1=S,Potency,[1],inactive
same,outcome,[2],inactive
same,outcome,[3],inactive
same,Potency,[6],inactive
same,Potency,[7],inactive
same,outcome,[8],inactive
same,Potency,[9],inactive
same,Potency,[10],inactive
same,Potency,[11],inactive
same,outcome,[12],inactive
same,max response,[19],-1.38% (inactive) and 17.2% (inactive) and 3.37% (inactive)
same,Potency,[13],inactive
same,Potency,[14],inactive
same,Potency,[15],inactive
same,Potency,[17],inactive
same,Potency,[18],inactive
O=C(O)c1[nH]n(-c2ccc(S(=O)(=O)O)cc2)c(=O)c1N=Nc1ccc(S(=O)(=O)O)cc1,Potency,[1],inactive
same,outcome,[20],inactive
same,outcome,[3],inactive
same,Potency,[6],inactive
same,Potency,[7],inactive
same,outcome,[8],inactive
same,Potency,[9],inactive
same,Potency,[10],inactive
same,Potency,[11],inactive
same,outcome,[12],inactive
same,Potency,[13],inactive
same,Potency,[14],inactive
same,Potency,[15],inactive
same,Potency,[16],inactive
same,Potency,[17],inactive
same,Potency,[18],inactive
Nc1ccn([C@H]2CC[C@@H](CO)O2)c(=O)n1,Potency,[1],inactive
same,outcome,[2],inactive
same,outcome,[3],inactive
same,Potency,[6],inactive
same,Potency,[7],inactive
same,outcome,[8],inactive
same,Potency,[9],inactive
same,Potency,[10],inactive
same,Potency,[11],inactive
same,outcome,[12],inactive
same,Potency,[13],inactive
same,Potency,[14],inactive
same,Potency,[15],inactive
same,Potency,[16],inactive
same,Potency,[17],inactive
same,Potency,[18],inactive
C1N2CN3CN1CN(C2)C3,Potency,[1],inactive
same,outcome,[2],inactive
same,outcome,[20],inactive
same,outcome,[3],inactive
same,Potency,[6],inactive
same,Potency,[7],inactive
same,outcome,[8],inactive
same,Potency,[9],inactive
same,Potency,[10],inactive
same,Potency,[11],inactive
same,outcome,[12],inactive
same,Potency,[13],inactive
same,Potency,[14],inactive
same,Potency,[15],inactive
same,Potency,[17],inactive
same,Potency,[18],inactive
Oc1ccc(/C=C/c2cc(O)cc(O)c2)cc1,Potency,[1],inactive
same,Potency,[4],inactive
same,"activity change, positive = activation",[5]; at 42.5 µM (top of the series),132% (active)
same,"activity change, positive = activation",[5]; at 92.4 µM (top of the series),0.861% (active) and 27.4% (active)
same,Potency,[6],inactive
same,Potency,[7],19.7 µM (active)
same,outcome,[8],inactive
same,Potency,[9],inactive
same,Potency,[10],inactive
same,Potency,[11],inactive
same,outcome,[12],inactive
same,Potency,[19],15.6 µM (active)
same,Potency,[13],inactive
same,Potency,[14],inactive
same,Potency,[15],inactive
same,Potency,[18],inactive
O=C(O)c1cccnc1,Potency,[1],inactive
same,outcome,[2],inactive
same,outcome,[20],inactive
same,outcome,[3],inactive
same,Potency,[6],inactive
same,Potency,[7],inactive
same,outcome,[8],inactive
same,Potency,[9],inactive
same,Potency,[10],inactive
same,Potency,[11],inactive
same,outcome,[12],inactive
same,Potency,[13],inactive
same,Potency,[14],inactive
same,Potency,[15],inactive
same,Potency,[17],inactive
same,Potency,[18],inactive
CCC1(c2ccccc2)C(=O)NCNC1=O,Potency,[1],inactive
same,outcome,[2],inactive
same,outcome,[3],inactive
same,Potency,[6],inactive
same,Potency,[7],inactive
same,outcome,[8],inactive
same,Potency,[9],inactive
same,Potency,[10],inactive
same,Potency,[11],inactive
same,outcome,[12],inactive
same,Potency,[13],inactive
same,Potency,[14],inactive
same,Potency,[15],inactive
same,Potency,[17],inactive
same,Potency,[18],inactive
O=C1NC(=O)c2ccccc21,Potency,[1],inactive
same,outcome,[2],inactive
same,outcome,[20],inactive
same,outcome,[3],inactive
same,Potency,[6],inactive
same,Potency,[7],inactive
same,outcome,[8],inactive
same,Potency,[9],inactive
same,Potency,[10],inactive
same,Potency,[11],inactive
same,outcome,[12],inactive
same,Potency,[13],inactive
same,Potency,[14],inactive
same,Potency,[15],inactive
same,Potency,[17],inactive
same,Potency,[18],inactive
NC(N)=NC(=O)c1nc(Cl)c(N)nc1N,Potency,[1],inactive
same,outcome,[2],inactive
same,outcome,[3],inactive
same,Potency,[6],inactive
same,Potency,[7],inactive
same,outcome,[8],inactive
same,Potency,[9],inactive
same,Potency,[10],inactive
same,Potency,[11],inactive
same,outcome,[12],inactive
same,max response,[19],-9.86% (inactive) and -7.01% (inactive) and -5.97% (inactive)
same,Potency,[13],inactive
same,Potency,[14],inactive
same,Potency,[15],inactive
same,Potency,[16],inactive
same,Potency,[17],inactive
same,Potency,[18],inactive
OC(Cn1cncn1)(Cn1cncn1)c1ccc(F)cc1F,Potency,[1],inactive
same,outcome,[20],inactive
same,outcome,[3],inactive
same,Potency,[4],inactive
same,"activity change, positive = activation",[5]; at 42.5 µM (top of the series),4.61% (inactive)
same,"activity change, positive = activation",[5]; at 92.4 µM (top of the series),8.25% (inactive) and 5.79% (inactive)
same,Potency,[6],inactive
same,Potency,[7],inactive
same,outcome,[8],inactive
same,Potency,[9],inactive
same,Potency,[10],inactive
same,Potency,[11],inactive
same,outcome,[12],inactive
same,Potency,[13],inactive
same,Potency,[14],inactive
same,Potency,[15],inactive
same,Potency,[17],inactive
same,Potency,[18],inactive
